# Reference: PubChem BioAssay AID686979 (National Center for Advancing Translational Sciences (NCATS), 2013)
# Out of some 420,000 compounds screened, about 50,000 (12%) were called active. Inconclusive results (about 26%) are left out. Calls follow the shape of the dose curve; as a rule, active = well fitted inhibition curve with a large enough effect; inconclusive = small, poorly fitted or top-dose-only effect; inactive = flat fitted curve, though single readings scatter. For the sample, actives were picked, then their nearest neighbours and some compounds at random.
# Test: qHTS for Inhibitors of human tyrosyl-DNA phosphodiesterase 1 (TDP1): qHTS in cells in presence of CPT; also: nearly all actives have a fitted effect of over 55% in size
# Settings: chicken DT40 Tdp1-/-;hTDP1 cells + 20 nM CPT, ATP luminescence, 48 h; series mostly up to 46.2 µM; activity change, negative = growth inhibition: at the top concentration
# Summary of the method: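 Chicken DT40 Tdp1-/- cells stably complemented with human TDP1 were seeded at 400 cells/well in medium containing 20 nM camptothecin, exposed to pin-transferred compounds, and grown at 37 °C for at least 48 hr. Viability was read as ATP luminescence.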
# % is scaled to controls: 0 for no effect and ±100 for the full control effect; potency is read from the fitted curve at half-maximal effect.
Structure (SMILES),"activity change, negative = growth inhibition",Potency
COC(=O)c1sc(NC(=O)c2ccc(OC)cc2OC)nc1C,-16.4% (inactive),–
Cc1ccc(N2C(=O)C3C4C=CC(CC4)C3C2=O)cc1Cl (stereo not given),-2.58% (inactive),–
C=C(C)CNC(=S)N/N=C/c1ccccc1OCC(=O)O,-5.81% (inactive),–
Cc1nc2c(c(C)nn2-c2ccccc2)c(C)c1CCC(=O)NCCc1ccc(Cl)cc1,-24.3% (inactive),–
COC(=O)Cc1[nH]n(-c2nc3ccccc3s2)c(=O)c1C(C)=Nc1ccc(OC)cc1,–,5.17 µM (active)
O=C(CSc1ccc(-c2ccc(-n3cccn3)cc2)nn1)Nc1ccc([N+](=O)[O-])cc1,3.07% (inactive),–
CN(C)S(=O)(=O)c1cccc(NC(=O)COC(=O)c2cc(=O)[nH]c(=O)[nH]2)c1,4.15% (inactive),–
CC(C)C1C2=C(CC(C)(C)CC2=O)ON1c1ccccc1 (stereo not given),–,25.9 µM (active)
COc1ccc(CCC(C)N2CCc3ccccc3C2)cc1 (stereo not given),-12.5% (inactive),–
Cc1cccc(C(=O)OCC(=O)Nc2sccc2C(N)=O)c1C,6.25% (inactive),–
COc1cccc(-n2c(=S)sc3c(=O)n(-c4ccccc4C)c(SCC(=O)O)nc32)c1,22% (inactive),–
CC(C)(C)Cc1nnc(NC(=O)c2cc(-c3ccccc3)nc3ccccc23)s1,1.81% (inactive),–
O=Cc1cn(Cc2ccccc2)nc1-c1cccnc1,-0.314% (inactive),–
NS(=O)(=O)c1ccc(Nc2nc(-c3ccccc3)cs2)cc1,-14.1% (inactive),–
CO[C@@H]1CN(C)C(=O)c2cc(NC(=O)C3CC3)ccc2OC[C@H](C)N(C(=O)CN2CCOCC2)C[C@@H]1C,11.5% (inactive),–
Cn1c(C(=O)O)ccc1S(=O)(=O)N(Cc1ccccc1)Cc1ccccc1,-5.38% (inactive),–
CC1CCN(S(=O)(=O)c2nnc(NC(=O)COc3ccccc3F)s2)CC1,-0.652% (inactive),–
CCNC(=O)c1cc2n(n1)CCCN(Cc1ccc(C)cc1)C2=O,-16.7% (inactive),–
CCCn1c(N)c(C(=O)CSc2nc3ccccc3c(=O)n2-c2ccc(OC)cc2)c(=O)[nH]c1=O,1.77% (inactive),–
CN(Cc1ccccc1F)C(=O)C(Cc1ccccc1)NC(=O)c1ccccc1 (stereo not given),–,29.1 µM (active)
COc1ccc(-c2noc(CNC(=O)C(C)Oc3ccccc3)n2)cc1 (stereo not given),-11.7% (inactive),–
Cn1c(=O)c(=O)n(C)c2cc(NC(=O)c3ccccc3Br)ccc21,3.19% (inactive),–
CC(=O)NS(=O)(=O)c1ccc(N/C(N)=N/c2nc(C)cc(C)n2)cc1,6.33% (inactive),–
Cc1cccc(NS(=O)(=O)c2ccc([N+](=O)[O-])cc2)n1,-0.281% (inactive),–
Cc1nn(Cc2ccccc2)c(C)c1C(=O)N1CCN(CC(=O)Nc2ccccc2Cl)CC1,–,16.4 µM (active)
COc1cc2[nH]c(=S)n(Cc3ccc(F)cc3)c(=O)c2cc1OC,-26.5% (inactive),–
COCCn1cnnc1SCC(=O)Nc1cccc(S(=O)(=O)N2CCCCC2)c1,-15.9% (inactive),–
CCCc1nc(-c2ccccc2O)n(-c2ccccc2)n1,-27.4% (inactive),–
CC(=O)Nc1ccc(NC(=O)c2sc3nc4c(c(-c5ccc(C)cc5)c3c2N)CCC4)cc1,-1.29% (inactive),–
COc1ccc(OC)c(NC(=O)c2ccc3c(c2)C(=O)N(c2ccc(OC(C)=O)cc2)C3=O)c1,5.37% (inactive),–
